PLCg1 inh: blocks human PLC-gamma1 enzyme activity | 370,000 compounds, 0.84% hits | inhibition, % at 12.2 µM | purified PLC-gamma1, fluorogenic substrate, fluorescence | AID 720700 | P19174; in the data active = inhibition above about 9.5%
Target sequence (P19174 whole entry, looked up): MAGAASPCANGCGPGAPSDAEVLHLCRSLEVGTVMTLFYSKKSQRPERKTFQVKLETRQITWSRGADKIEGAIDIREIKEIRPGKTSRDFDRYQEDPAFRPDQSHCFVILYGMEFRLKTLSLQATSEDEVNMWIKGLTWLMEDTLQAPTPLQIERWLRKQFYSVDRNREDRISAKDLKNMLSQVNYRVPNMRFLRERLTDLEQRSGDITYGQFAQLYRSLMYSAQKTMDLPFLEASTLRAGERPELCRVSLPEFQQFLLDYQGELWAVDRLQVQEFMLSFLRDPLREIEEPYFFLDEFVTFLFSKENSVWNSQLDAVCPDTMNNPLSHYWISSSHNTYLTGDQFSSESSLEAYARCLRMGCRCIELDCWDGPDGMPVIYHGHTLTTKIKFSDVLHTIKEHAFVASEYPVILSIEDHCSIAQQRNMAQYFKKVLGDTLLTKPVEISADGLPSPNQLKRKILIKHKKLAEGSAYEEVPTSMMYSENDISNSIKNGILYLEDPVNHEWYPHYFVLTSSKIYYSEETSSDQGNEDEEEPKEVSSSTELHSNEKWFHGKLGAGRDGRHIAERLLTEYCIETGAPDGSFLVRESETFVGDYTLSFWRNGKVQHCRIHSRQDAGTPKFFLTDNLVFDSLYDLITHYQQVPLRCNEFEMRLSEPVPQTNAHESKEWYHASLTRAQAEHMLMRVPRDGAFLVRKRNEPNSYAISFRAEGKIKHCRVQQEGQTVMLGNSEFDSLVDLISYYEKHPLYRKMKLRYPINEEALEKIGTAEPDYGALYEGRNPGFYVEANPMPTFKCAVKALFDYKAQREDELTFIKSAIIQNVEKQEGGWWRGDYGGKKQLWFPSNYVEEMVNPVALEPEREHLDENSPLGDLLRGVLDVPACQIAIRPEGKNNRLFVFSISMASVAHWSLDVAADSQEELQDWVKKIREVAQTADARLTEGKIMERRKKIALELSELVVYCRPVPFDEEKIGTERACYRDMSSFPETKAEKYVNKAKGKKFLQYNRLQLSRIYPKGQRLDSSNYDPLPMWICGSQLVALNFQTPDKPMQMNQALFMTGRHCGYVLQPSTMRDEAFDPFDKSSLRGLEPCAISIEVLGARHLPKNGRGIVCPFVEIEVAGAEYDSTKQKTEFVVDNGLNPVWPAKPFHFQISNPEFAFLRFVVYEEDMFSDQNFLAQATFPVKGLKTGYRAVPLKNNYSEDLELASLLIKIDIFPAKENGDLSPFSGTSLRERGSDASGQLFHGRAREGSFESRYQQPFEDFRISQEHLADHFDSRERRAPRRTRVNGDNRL
PLC-beta3 inh: PLC-beta3 (human) inhibition, primary screen; inhibition, % at 12.2 µM; Purified PLC-beta3, fluorogenic substrate, fluorescence; Q01970; 370,000 compounds, 0.18% hits; in the data active = inhibition above about 11%;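 also: 0% = median of compound wells on plate and 100% = full blocker control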
DAGLB inh: blocks human DAGLB lipase activity; inhibition, % at 5.17 µM; Q8NCG7; HEK293T DAGLB membrane lysate, EnzChek fluorogenic substrate; 340,000 compounds, 0.059% hits; in the data active = inhibition above about 34%;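 also: 0% = enzyme with vehicle and 100% = wells lacking enzyme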
HGIII-sPLA2 inh: Inhibits HGIII-sPLA2 liposome hydrolysis, primary screen; Q9NZ20; QFRET BODIPY PC-A2 liposome hydrolysis, fluorescence; inhibition, % at 12.2 µM; 370,000 compounds, 0.56% hits;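 active = inhibition above mean plus 3 SD of compounds lying within the high and low control bounds, cut at about 19% in these data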;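 also: 0% = median of test compound wells and 100% = no enzyme DMSO wells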
The depositor's hits bear a star; i = inactive; . = no result shown; ! = not confirmed by another sample. In the library only some 1.5% were active in any assay of this set; here they are far more common.

SMILES	PLCg1 inh	PLC-beta3 inh	DAGLB inh	HGIII-sPLA2 inh
Cc1noc(C)c1COc1ccc(C(=O)OCc2nnc(-c3ccc(Cl)cc3)o2)cc1	12*	-1	-10	-24
CC(C)(C)C(=O)NC(=S)NNC(=O)c1ccc(Cl)cc1Cl	0	-6	-2	42*
Cc1ccc([N+](=O)[O-])cc1N(CC(=O)Nc1ccc(S(=O)(=O)Nc2cccc(C(F)(F)F)c2)cc1)S(C)(=O)=O	9.9*	2	3	-93
Cc1ccccc1CN1CCCCC(NC(=O)c2cccc([N+](=O)[O-])c2)C1=O (stereo not drawn)	3	1	.	-6
CN1/C(=C/C=C/c2n(C)c3cc([N+](=O)[O-])c([N+](=O)[O-])cc3[n+]2C)C(C)(C)c2ccccc21	9.7*	13*	19	48*
CC[C@H]1C=C[C@@H](C(C(=O)OC)C(=O)OC)CN1C(C)=O	25*	4	1	-1
COc1cnc(-c2ccccn2)nc1Oc1ccccc1	2	-5	1	11
C1CSC2(N1)C1CC3CC(C1)CC2C3 (stereo not drawn)	1	12*	1	11
CC(C)C[C@@H](CN1CCC[C@@H]1CN1C(=O)C(=O)NC[C@@H]1Cc1ccccc1)N1C[C@H](Cc2ccccc2)N(CC2CCCCCC2)C(=O)C1=O	4	13*	4	3
CC(N)c1csc(Nc2cc(Oc3ccccc3)ncn2)n1 (stereo not drawn)	5	-12	.	17
COc1ccc(C(c2nnnn2Cc2ccccc2)N2CCN(c3ccccc3)CC2)cc1 (stereo not drawn)	-1	0	-2	-4
COc1ccc(OCCOc2ccc(S(=O)(=O)N3CCCC3)cc2[N+](=O)[O-])cc1	-6	-5	0	-8
O=C(NC1CCCCN(Cc2ccc(Cl)cc2)C1=O)c1c(F)cccc1F (stereo not drawn)	4	3	.	0
Cc1ccc2nc(NNC(=O)c3ccc(S(=O)(=O)N4CCc5ccccc5C4)cc3)sc2c1	-31	-41	12	33*
COc1cc(CN2CCCC(C)C2)ccc1OCc1ccccc1 (stereo not drawn)	5	-3	-2	-11
COc1cc(NC(=O)C2CCCN(S(=O)(=O)c3ccccc3[N+](=O)[O-])C2)cc(OC)c1 (stereo not drawn)	7	0	.	-26
CC1(c2cccc(Br)c2)NC(=O)N(CC(=O)Nc2cccnc2Cl)C1=O (stereo not drawn)	10*	-1	0	-11
CSc1ccc(CNC(=O)C2(C)CCCN(C(C)=O)C2)cc1 (stereo not drawn)	4	11*	.	16
CC1(C)Oc2ccc(C(=O)N3CCCC3)cc2N(CC(=O)NCc2ccccc2)C1=O	1	1	3	5
COC(=O)[C@]12C[C@H](CC(=O)NCC3CCCCC3)C(=O)N(CCc3ccc(OC)c(OC)c3)C1=C[C@H](COCc1ccccc1)O[C@@H]2C	5	5	.	-6
Fc1ccccc1-c1ccc(/C=N/Nc2nc3ccccc3[nH]2)o1	-431	i	0	30*
Cc1ccc(O)c(NC(=S)NC(=O)CC(C)C)c1	2	3	1	8
O=C(NCCc1ccccc1)OCc1cn(-c2ccc(Cl)cc2)nn1	2	0	.	5
CC(C)N1CCCCC(NC(=O)c2cccc(C(F)(F)F)c2)C1=O (stereo not drawn)	1	6	.	6
Cc1cccc(C)c1-n1nnnc1C(c1ccccc1OC(F)(F)F)N1CCN(C/C=C/c2ccccc2)CC1 (stereo not drawn)	12*	8	.	-12
SMILES	PLCg1 inh	PLC-beta3 inh	DAGLB inh	HGIII-sPLA2 inh
CN(C(=O)c1ccc2c(c1)C(=O)N(CCC1=CCCCC1)C2=O)C1CCCCC1	1	0	-5	-8
COc1ccc(-c2n[nH]c(=S)n2CC(C)C)cc1	3	0	-5	13
CCOc1ccccc1C(=O)Nc1ccc2nc(C)[nH]c(=O)c2c1	-1	-5	.	6
CC(=NNC(=O)c1ccncc1)c1ccc2ccccc2c1O	-62	-101	-91	20*
S=C(c1ccccc1)N1CCN(c2ccccc2)CC1	0	1	-12	3
CCOC(=O)N1CCN(C(=O)c2ccc(N(Cc3ccc(Cl)cc3)S(C)(=O)=O)cc2)CC1	1	-3	0	-14
COc1cc(CNC(=O)CCCC(=O)c2ccccc2)cc(OC)c1OC	9.9*	-1	-1	6
Cc1c(NC(=O)CN2CC(C)OC(C)C2)c(=O)n(-c2ccccc2)n1C (stereo not drawn)	14*!	2	0	7
CN=C1S/C(=C/c2cc(C)n(-c3ccc(Cl)cc3F)c2C)C(=O)N1C	-11	-19	.	-3
O=c1oc2ccccc2c2oc3cc(O)c(O)cc3c12	i	i	10	22*
O=C1c2cccc(NCCNCCO)c2C(=O)c2cccc(NCCNCCO)c21	-3	-4	0	30*
COC(=O)c1ccc(NC(=O)CCN2CCN(CCC(=O)Nc3ccc(C(=O)OC)cc3)CC2)cc1	9	5	-2	-7
COc1ccc(OC)c(CN2CCN(C(=O)c3cccc4ccccc34)CC2)c1	13*	3	2	-6
C=CCN(C)C(C#Cc1ccccc1)Cc1ccccc1 (stereo not drawn)	0	-2	.	-1
O=C(Nc1ccc(Cl)cc1Cl)c1cccc(N2C(=O)C=CC2=O)c1	-18	-32	5	23*
Cc1cc(C)c(C)c(OCC(=O)NCC2CCCO2)c1 (stereo not drawn)	12*	4	-1	-2
COC(=O)[C@@]12CCCCC3=C1N(CCC3)C(=O)[C@H]2CC(=O)N1CCCCC1	3	1	.	-1
CCCN(CC(=O)Nc1cccc(Br)c1)CC(=O)Nc1ccc(F)c(F)c1F	9	11*	-6	-21
COc1ccc(C2C(C#N)=C(N)N(N(C)C)C3=C2C(=O)CC(C)(C)C3)cc1OC (stereo not drawn)	-6	-11	1	6
O=C1C=CC(=O)N1c1ccc(OC(F)F)cc1	7	-10	-2	20*
Cc1ccc(/C=C/C(=O)O)cc1S(=O)(=O)NCC1CCCO1 (stereo not drawn)	1	0	2	1
CCCC1CCC2(CC1)CCC2OC(=S)Nc1ccccc1Cl (stereo not drawn)	-2	0	.	-2
COC(=O)[C@H](C(C)C)N(Cc1cn(Cc2ccccc2)nn1)S(=O)(=O)c1ccc(F)cc1Br	4	3	.	-3
C=CC[C@H]1C=C[C@@H](C(C(=O)OC)C(=O)OC)CN1C(C)=O	20*	-2	-2	4
Cc1ccc(CN2CCc3c(OCc4ccc(F)cc4)cccc3C2=O)cc1	-5	-4	-13	-12
CCCCCCCCCCCCCCCC[n+]1ccc(/C=N/O)cc1	17*	5	1	-14
Cc1ccc(C(=O)n2ccc3ccc(-c4ccc5ccn(Cc6ccccc6)c5c4)cc32)cc1	-61	-84	.	3
